The whole screen tested about 48,000 compounds, of which about 13,000 (27%) showed an effect of 50% or more. Some of the results follow.
Each compound was assayed on Wolbachia pipientis (assay: Anti-Wolbachia Cell-Based Screen). Settings: 5 µM.
Format: functional
Set-up: scale not given: in the data most compounds retested in dose-response had high values

SMILES | Percent Effect [%]
O=S(=O)(NCC1(O)CCOc2ccccc21)c1ccccc1Br (stereo not drawn) | 15.3
Cc1ccsc1[C@@H]1CCN(C(=O)CCc2cc(O)no2)C[C@H]1O | 2.962
Cc1cc(C(=O)N(CC(=O)O)CC(C)C)ccc1F | 96.02
CCn1cc(N2Cc3nc(N4CCOCC4)ncc3C2=O)cn1 | 28.99
Cc1nn(C)cc1C(=O)N1CCCN(C2Cc3ccccc3C2)CC1 | -1.892
CC(C)(C)CC(NC(=O)c1nc(=O)[nH][nH]1)c1ccc(F)cc1 (stereo not drawn) | -5.789
O=C(Cn1cc(Cl)cn1)Nc1ccc2c(c1)OCCCO2 | -3.42
Cc1nn(C)c(C)c1OCC(=O)NCc1cccc(CO)c1 | -2.193
C[C@@H]1CN(c2cc(N3CCC(O)CC3)ncn2)C[C@@]1(O)C1CCC1 | 2.327
Cc1nn(C)cc1CN1CCc2nc3sccc3c(=O)n2CC1 | 108
CC(C)C1CN(C(=O)c2ccc(C(N)=O)cc2)CCS1 (stereo not drawn) | 0.1325
CC(C)(C)OC(=O)Cn1cccc(S(=O)(=O)N2CCCC2)c1=O | 1.983
Cc1nc(O)c2nnn(C[C@H]3CCCN3C(=O)c3ccc(F)cc3)c2n1 | 99.59
Cc1cc2c(cc1C(=O)N1CC[C@H](CO)[C@@H](O)C1)OCCO2 | -2.803
COCC(=O)Nc1nccn1Cc1ccc(Br)cc1 | 8.757
O=C(CCc1ccccn1)N1CCCC1 | 132.5
O=C(NCc1cccnc1N1CCCCC1)c1ccc2[nH]nnc2c1 | 79.06
COc1ccc(CN2C[C@@H]3COC[C@@H](N4CCN(C)CC4)[C@@H]3C2)cc1.O=C(O)C(F)(F)F.O=C(O)C(F)(F)F.O=C(O)C(F)(F)F | 13.92
CN1CCN(C(=O)[C@@H]2CC[C@@H]3[C@@H](CCN3c3ncccn3)O2)CC1.O=C(O)C(F)(F)F.O=C(O)C(F)(F)F | -4.531
COCCc1noc(CNC2CCc3nc(C(C)C)nn3C2)n1 (stereo not drawn) | -13.08
COCc1csc(NC(=O)NCc2ncccc2C)n1 | -7.53
CCn1c(C2CCNCC2)nn(CCn2cncn2)c1=O | 89.88
c1cc(-c2ccc3c(c2)C2(CCNCC2)CC3)ccn1 | -17.91
CCN(C)Cc1cccc(CNC(=O)CSCc2ccncc2)c1 | 124.3
Cc1noc([C@@]23CCO[C@@H]2CCN(C(=O)c2cc(C)on2)C3)n1 | 4.569

SMILES | Percent Effect [%]
Cc1ccn(Cc2nc(C(C)OCC(C)C)no2)c(=O)c1 (stereo not drawn) | 12.04
CCOC(=O)CCNC(=O)N1CCN(c2nc3ccccc3n2C)CC1 | -6.682
CN(C)CCNC(=O)c1sc2ccccc2c1C1CCC(CN)CC1.Cl (stereo not drawn) | 88.67
CC(C)C1CN(C(=O)c2ccsc2)CCS1 (stereo not drawn) | 1.544
CCNc1cc2c(nn1)CCN(C(=O)c1ccc(CNC(C)=O)o1)C2 | -5.342
CCN1CCOC(CNCc2csc(C)n2)C1 (stereo not drawn) | 88.2
O=C(NCCCO)Nc1cccc(I)c1 | 5.16
O=c1oc(-c2ccc(F)cc2)nn1CC1CCOC1 (stereo not drawn) | -10.24
CC(C)n1cc(CN2CCCN(C(=O)c3nccnc3N)CC2)cn1 | -14.33
O=C(c1ccccc1)N1C[C@@H]2CC[C@H](C1)N(C(=O)CN1CCOCC1)C2 | -9.595
CC(C)=CCN1C[C@H]2CC[C@@H]1CN(C(=O)CCc1n[nH]c(C)n1)C2 | -19.43
CS(=O)(=O)N1CCC2(CCCN(CCCc3ccccc3)C2=O)C1 (stereo not drawn) | 8.67
Cc1nnc(CN2CCCC(c3cc(C(N)=O)[nH]n3)C2)o1 (stereo not drawn) | -6.189
Cn1ccnc1C(=O)N1CCC(Cn2cc(-c3ccsc3)nn2)CC1 | 0.3036
O=C([C@H]1C[C@@H]2CN(c3ncc(F)cn3)C[C@H]1O2)N1CCCC1 | 104.9
CC1(c2ccccc2)CCC(=O)N(CCN2CCOC2=O)C1 (stereo not drawn) | -0.3831
O=C(CS(=O)(=O)c1ccccn1)NC1CCCc2ccccc21 (stereo not drawn) | 25.59
Cc1c(CN2CCCC(c3[nH]ncc3S(C)(=O)=O)C2)cnn1C (stereo not drawn) | 3.915
O=C1CCCN1Cc1nnn2c1CN(c1ncccn1)CCC2 | -7.828
CN(C)C(CNC(=O)CCNC(=O)OCC(F)(F)F)c1ccsc1 (stereo not drawn) | -11.09
COc1cc(OC)cc(N2CCC(NC(=O)c3cccn3C)CC2)c1 | -13.09
OC(CN1CCC(c2ccn[nH]2)CC1)c1cccc(F)c1 (stereo not drawn) | -8.538
CC(=O)c1ccc(NC(=O)C(NC(=O)Nc2ccccc2)C(C)C)cc1 (stereo not drawn) | 128.1
Cc1nc(C)c2c(n1)CCN(C(=O)CN(C)C)CC2 | -4.048
O=C(NCCN1CCOC1=O)c1ccc2sccc2c1 | -4.154

SMILES | Percent Effect [%]
CS(=O)(=O)N1C[C@@H]2CC[C@H](C1)N(C(=O)CCc1n[nH]c3c1CCCC3)C2 | -4.237
Cc1cc(NC(=O)CNC(C)(C)c2ccc3c(c2)OCCO3)no1 | -9.405
COc1ccc(CC(=O)N2CCC(c3n[nH]c(C4CC4)n3)CC2)cc1 | -2.488
O=C(CNc1cc(F)ccc1OCC1CCCO1)N1CCOCC1 (stereo not drawn) | 97.1
CCC(=O)N1CCC2(C=C(C(=O)N(C)C)c3ccccc32)CC1 | 99.74
Cc1cc(C)n(CC2CN(CC(=O)N3CCC3)CCO2)n1 (stereo not drawn) | 107.3
c1cc(CN2CCCCC2c2ccc(Nc3cnccn3)nc2)ccn1 (stereo not drawn) | 159
CS(=O)(=O)N1CCCN(C(=O)c2ccc(Cn3ccccc3=O)o2)CC1 | 2.265
CC1CN(C)c2ccccc2CN1C(=O)c1cnsn1 (stereo not drawn) | -24.53
NS(=O)(=O)CCN(CCc1cccc(F)c1)C1CCCC1 | 101.5
Cc1cc(CN2CCC=C(CN(C)C(=O)c3ccco3)C2)no1 | -5.355
CCc1cnc(NCCS(=O)(=O)N(C)C)nc1 | -13.3
O=C(N[C@@H]1CCN(C(=O)c2ccc(F)cc2Cl)C[C@H]1O)c1ccccn1 | -3.407
O=C(NC1CCc2c(ccc(=O)n2CC2CC2)C1)c1cscn1 (stereo not drawn) | -44.11
CC(C)c1cc(C(=O)N2Cc3ccccc3CC2C(=O)O)nn1C (stereo not drawn) | 14.25
Cn1cccc1C(=O)NCc1cnc2n1CCN(C(=O)c1ccoc1)C2 | -3.453
CCOC(=O)CN1CCC2(CCCN(CCOc3ccccc3)C2)C1 (stereo not drawn) | 101.8
COc1ccc(-n2ccc(CNCc3ccc(OC)c(O)c3)n2)cc1 | -11.8
CCOc1ccc(NS(=O)(=O)c2cc(C)c(C(=O)O)s2)cc1F | -1.908
Cc1ccc(-n2cc(CN3CCN(C)[C@@H]4CS(=O)(=O)C[C@@H]43)cn2)cc1 | 6.274
CN1CCN(C(=O)c2cccc(OCc3cscn3)c2)CC1 | -0.311
O=C(O)c1cc(NS(=O)(=O)c2cccc(Cl)c2F)ccc1Cl | -8.503
CC(C)Nc1nc2c(s1)C(=O)CN(CC1CC1)C2 | 101.7
O=C(O)C(F)(F)F.O=C(O)C(F)(F)F.c1ccc(CN2CCCn3nnc(COc4ccccn4)c3C2)nc1 | -12.56
OCC1(CC2CCCCO2)CCN(c2cnc3ccccc3n2)CC1 (stereo not drawn) | -13.06

SMILES | Percent Effect [%]
Cc1cnn(C2CCCN(C(=O)CCc3cnn(C)c3)C2)c1 (stereo not drawn) | 94.12
Cc1csc(CN(C)C(=O)C2CCC(=O)N(CCN(C)C)C2)n1 (stereo not drawn) | 2.129
COCCOCC(=O)N1CCC(c2ccccc2F)C1 (stereo not drawn) | 5.027
Cc1cc(CN2CCc3nc(-c4ccncc4)nc(O)c3CC2)c(C)s1 | 125
CSCCC(=O)NCc1cc2n(n1)CCCN(C1CCCCC1)C2 | 170.8
Cc1cc(NCC2(O)CCOCC2)c2ccccc2n1 | 18.91
Cc1nc[nH]c1CN(Cc1ccccc1)C1CC(C)(C)NC(C)(C)C1.O=C(O)CC(O)(CC(=O)O)C(=O)O | 106.8
COc1ccc(CC(=O)N2CC[C@@H]3[C@H](CC2)N(C)CCS3(=O)=O)cc1.O=C(O)C(F)(F)F | 16.94
Clc1cc(NCc2ncc[nH]2)nc2[nH]ccc12 | 61.99
CN(Cc1nncn1C)c1nccc(C2CCCC2)n1 | -0.6799
CCS(=O)(=O)N1CCC2(CC(=O)N(c3cnn(C)c3)C2)C1 (stereo not drawn) | -4.174
Cc1noc(C)c1CN1CCC2(CC1)NC(=O)CC2c1ccccc1.O=C(O)C(F)(F)F (stereo not drawn) | 92.37
CC(C)(C)c1nc(CNC2CCCN(c3cccnn3)C2)no1 (stereo not drawn) | -17.48
O=C(C1CCOC1)N1CCC2(CC1)CN(c1ncccn1)CCO2.O=C(O)C(F)(F)F (stereo not drawn) | -29.34
COc1ccc(C(C)n2ccnc2-c2cc3n(n2)CCCNC3)cc1F (stereo not drawn) | 6.118
O=S(=O)(CCN1CCOC(Cn2cccn2)C1)C(F)(F)F (stereo not drawn) | 8.008
CCCn1nnnc1CN(c1ccc(N2CCOCC2)cc1)C(C)C | -9.048
Cc1csc2ncc(-c3ccnc(N4CCCN(C)CC4)n3)c(=O)n12 | 84.49
CC1CCc2nc(O)c(C(=O)NCCN(C)C)cc2C1 (stereo not drawn) | 7.628
Cc1cc(C)cc(CN2C[C@H]3COC[C@H](N4CCN(C)CC4)[C@H]3C2)c1.O=C(O)C(F)(F)F.O=C(O)C(F)(F)F.O=C(O)C(F)(F)F | -30.24
Cn1cc(C(=O)O)c(-c2ccc(F)cc2F)n1 | -6.689
CCn1c(CN2CCC(O)(c3ccc4c(c3)OCO4)CC2)cnc1SC.O=C(O)CC(O)(CC(=O)O)C(=O)O | 113.8
Cc1ncsc1CCC(=O)NCc1cc2n(n1)CCN(C(=O)N(C)C)C2 | -5.05

From ChEMBL document CHEMBL3988442, “University of Dundee, Small-Polar-MMV Screening Library” (2021)
